Assay results published in PubChem BioAssay.
Activity calls are given as the source filed them. Unless noted, the rule behind the calls is not given here.

Legend:
[1] = anti-His antibody binders, primary screen, artefact control for SMM control protein annotation, biochemical, small-molecule microarray, 635 nm fluorescence (AID 1128); details: anti-His Alexa647 antibody binding, higher = more signal;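 note: score merges feature fluorescence with signal-to-noise for each printed compound spot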
[2] = tested on: Human papillomavirus type 1a E7 protein (residues 1-88); assay: HPV1a E7 small-molecule binders, primary screen, biochemical, small-molecule microarray, residues 1-88, 635 nm (AID 1129); details: small-molecule microarray binding, fluorescence 635 nm; higher = more signal
[3] = target: Focal adhesion kinase 1 (Homo sapiens) (UniProt Q05397); assay: small-molecule microarray binders of FAK, primary screen, biochemical, 635/667 nm fluorescence, BSA, DTT (AID 1130); details: PTK2 binding, 635 nm fluorescence, higher = more signal;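 note: composite of spot emission at 667 nm and signal to noise over triplicate slides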
[4] = tested on: Fibrinogen (Alexa647-labelled); assay: fibrinogen binders on compound microarrays, profiling panel, artefact control for SMM control-protein annotation, biochemical, small-molecule microarray, 635/667 nm fluorescence (AID 1131); details: fibrinogen-A647 binding fluorescence, higher = more signal;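 note: z-score merges 667 nm fluorescence with per-spot signal-to-noise over triplicate slides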
[5] = target: Follistatin (Homo sapiens) (UniProt P19883); assay: follistatin binders on small-molecule microarrays, primary screen, biochemical, small-molecule microarray, 635/667 nm fluorescence (AID 1132); details: FST binding, 635 nm fluorescence, higher = more signal
[6] = target: Fibroblast growth factor 2 (Homo sapiens) (UniProt P09038); assay: FGF2 binders on small-molecule microarrays, primary screen, biochemical, small-molecule microarray, 635/667 nm fluorescence (AID 1133); details: small-molecule microarray binding, FGF2, fluorescence 635/667; higher = more signal
[7] = mitochondrial membrane potential change in A549 cells, profiling panel, cell-based, JC-1 fluorescence, basal, 24 h, 100 nL (AID 1138); details: higher = more signal;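 note: A549 lung adenocarcinoma cells under basal conditions with no added stimulus; test concentration not given here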
[8] = tested on: Lefty1; assay: Lefty1 binders on small-molecule microarrays, primary screen, biochemical, small-molecule microarray, 635/667 nm fluorescence (AID 1139); details: small-molecule microarray binding, fluorescence 635/667; higher = more signal
[9] = tested on: wheat germ agglutinin (Triticum aestivum), Alexa647-labelled; assay: wheat germ agglutinin binders on compound microarrays, profiling panel, artefact control for SMM control-protein annotation, biochemical, small-molecule microarray, 635/667 nm fluorescence (AID 1140); details: WGA-A647 binding, 635 nm fluorescence, higher = more signal;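 note: score merges 667 nm feature emission with signal to noise over triplicate slides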
[10] = target: Luciferin 4-monooxygenase (Photinus pyralis) (UniProt P08659); assay: firefly luciferase enzyme inhibitors, primary screen, biochemical, luminescence, purified enzyme, 2006 set (AID 1141); details: SteadyGlo luminescence, 30 min, higher = more signal, called active from +8 up or from −8 down;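 note: cell-free assay with purified firefly luciferase at 100 ng per well in PBS; test concentration not given here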
[11] = tested on: Wnt5a (protein binding on small-molecule microarray); assay: Wnt5a binders on small-molecule microarray, primary screen, biophysical, 635/667 nm fluorescence (AID 1142); details: 635 nm fluorescence, higher = more signal;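 note: fluorescence read at 667 nm with signal to noise per printed feature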
[12] = cell viability in Huh7 cells, primary screen, cytotoxicity control for HCV replication inhibitor project, CellTiter-Glo luminescence, basal, 48 h (AID 1143); details: Huh7 HCV replicon, higher = more signal, called active from +8 up or from −8 down;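 note: Huh7 hepatoma cells carrying a hepatitis C replication reporter with no stimulus; test concentration not given here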
[13] = P. aeruginosa biofilm formation inhibitors, primary screen, PAO1 strain, BacTiter-Glo luminescence, LB-PBS (AID 1144); details: 12 h, higher = more signal
[14] = CREB reporter modulators without forskolin, primary screen, cell-based, PC12, CRE-LacZ reporter, unstimulated (AID 1145); details: no forskolin, luminescence, 4.5 h, higher = more signal, called active from +8 up or from −8 down
[15] = CREB reporter modulators under forskolin, primary screen, cell-based, PC12, CRE-LacZ reporter, forskolin-stimulated (AID 1146); details: luminescence, 4.5 h, higher = more signal, called active from +8 up or from −8 down;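 note: PC12 cells with 6xCRE LacZ reporter stimulated by forskolin 10 µM; beta-galactosidase reporter signal reflecting CREB driven transcription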
[16] = target: Streptavidin (Streptomyces avidinii) (UniProt P22629); assay: streptavidin binders on small-molecule microarray, primary screen, artefact control for SMM compound annotation, biophysical, 635/667 nm fluorescence (AID 1147); details: streptavidin binding, higher = more signal;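 note: signal reflects streptavidin binding to arrayed compounds as a control protein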
[17] = small-molecule binders of probe aInhba, primary screen, biochemical, small-molecule microarray, 635/667 nm fluorescence (AID 1148); details: higher = more signal;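 note: score merges 667nm spot fluorescence with signal-to-noise for antibody binding to printed compounds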
[18] = target: Torsin-1A (Homo sapiens) (UniProt O14656); assay: torsin A binders from cell lysate, primary screen, small-molecule microarray, wild-type, 635/667 nm (AID 1149); details: COS7 hTOR1A-WT lysate, 635 nm fluorescence, higher = more signal
[19] = target: Torsin-1A (Homo sapiens) (UniProt O14656); assay: small-molecule binders of mutant TOR1A in lysate, primary screen, cell lysate, small-molecule microarray, COS7 lysate, 635/667 nm fluorescence (AID 1150); details: COS7 hTOR1A mutant lysate, 635 nm fluorescence, higher = more signal;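 note: score pools 667 nm emission and signal to noise measuring lysate protein binding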
[20] = tested on: Sonic hedgehog protein (Shh); assay: small-molecule binders of Shh protein, primary screen, biochemical, small-molecule microarray, 635/667 nm fluorescence (AID 1151); details: small-molecule microarray binding, 635 nm fluorescence; higher = more signal;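 note: Shh protein binding to compounds spotted on small-molecule microarray slides; score combines spot fluorescence intensity with signal-to-noise across triplicate slides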

Luciferin 4-monooxygenase (Photinus pyralis), sequence (P08659 whole entry, looked up): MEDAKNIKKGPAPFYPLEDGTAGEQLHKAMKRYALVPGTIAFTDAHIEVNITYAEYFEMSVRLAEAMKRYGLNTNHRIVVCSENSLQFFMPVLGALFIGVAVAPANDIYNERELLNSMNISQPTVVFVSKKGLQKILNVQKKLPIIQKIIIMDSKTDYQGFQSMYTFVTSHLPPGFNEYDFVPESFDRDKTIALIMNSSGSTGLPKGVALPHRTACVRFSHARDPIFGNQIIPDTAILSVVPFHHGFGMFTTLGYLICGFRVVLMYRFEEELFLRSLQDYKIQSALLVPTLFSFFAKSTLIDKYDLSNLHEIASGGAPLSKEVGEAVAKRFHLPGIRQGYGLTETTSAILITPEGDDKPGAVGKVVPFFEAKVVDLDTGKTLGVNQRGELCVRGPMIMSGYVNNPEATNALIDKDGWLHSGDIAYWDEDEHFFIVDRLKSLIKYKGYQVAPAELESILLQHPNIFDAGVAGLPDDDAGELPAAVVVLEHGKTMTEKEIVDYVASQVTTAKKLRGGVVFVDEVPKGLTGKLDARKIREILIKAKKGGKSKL
Streptavidin (Streptomyces avidinii), sequence (P22629 whole entry, looked up): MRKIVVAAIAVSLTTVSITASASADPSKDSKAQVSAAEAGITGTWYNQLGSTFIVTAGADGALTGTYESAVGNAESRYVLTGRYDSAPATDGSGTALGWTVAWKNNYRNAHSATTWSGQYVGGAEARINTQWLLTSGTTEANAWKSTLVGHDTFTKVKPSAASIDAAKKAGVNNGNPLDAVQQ
Fibroblast growth factor 2 (Homo sapiens), sequence (P09038 whole entry, looked up): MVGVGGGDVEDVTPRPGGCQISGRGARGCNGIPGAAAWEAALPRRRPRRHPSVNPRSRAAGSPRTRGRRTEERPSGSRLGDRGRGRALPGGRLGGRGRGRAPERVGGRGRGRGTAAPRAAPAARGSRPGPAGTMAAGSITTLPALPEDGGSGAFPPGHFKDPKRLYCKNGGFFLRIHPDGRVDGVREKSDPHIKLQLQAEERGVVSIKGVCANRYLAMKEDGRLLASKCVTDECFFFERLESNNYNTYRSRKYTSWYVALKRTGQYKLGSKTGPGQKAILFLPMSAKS
Focal adhesion kinase 1 (Homo sapiens), sequence (Q05397 whole entry, looked up): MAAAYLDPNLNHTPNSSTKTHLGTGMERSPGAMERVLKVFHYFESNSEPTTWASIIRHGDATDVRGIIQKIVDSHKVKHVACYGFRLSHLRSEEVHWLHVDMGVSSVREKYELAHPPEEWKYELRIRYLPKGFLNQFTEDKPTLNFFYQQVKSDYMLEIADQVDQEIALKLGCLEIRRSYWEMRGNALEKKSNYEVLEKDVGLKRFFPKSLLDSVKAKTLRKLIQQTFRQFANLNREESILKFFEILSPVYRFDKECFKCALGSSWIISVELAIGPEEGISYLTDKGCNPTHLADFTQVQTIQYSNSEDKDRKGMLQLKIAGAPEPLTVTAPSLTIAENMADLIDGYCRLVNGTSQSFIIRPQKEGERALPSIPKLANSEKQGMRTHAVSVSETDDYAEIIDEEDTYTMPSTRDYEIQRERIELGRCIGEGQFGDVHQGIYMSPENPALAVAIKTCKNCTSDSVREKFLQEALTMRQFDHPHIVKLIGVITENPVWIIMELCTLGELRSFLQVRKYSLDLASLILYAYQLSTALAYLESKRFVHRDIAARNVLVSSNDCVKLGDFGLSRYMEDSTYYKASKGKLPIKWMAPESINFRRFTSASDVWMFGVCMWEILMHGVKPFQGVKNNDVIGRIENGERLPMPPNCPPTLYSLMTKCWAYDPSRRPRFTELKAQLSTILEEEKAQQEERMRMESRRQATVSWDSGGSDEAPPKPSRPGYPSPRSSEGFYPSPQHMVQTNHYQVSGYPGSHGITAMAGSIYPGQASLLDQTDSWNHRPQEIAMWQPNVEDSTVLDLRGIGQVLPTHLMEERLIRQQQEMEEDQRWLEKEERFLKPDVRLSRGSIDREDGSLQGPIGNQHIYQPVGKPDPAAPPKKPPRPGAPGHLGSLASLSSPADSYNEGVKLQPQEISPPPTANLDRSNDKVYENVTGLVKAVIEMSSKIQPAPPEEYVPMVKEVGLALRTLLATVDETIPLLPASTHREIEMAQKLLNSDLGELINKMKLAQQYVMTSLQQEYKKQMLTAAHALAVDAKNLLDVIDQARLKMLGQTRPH
Follistatin (Homo sapiens), sequence (P19883 whole entry, looked up): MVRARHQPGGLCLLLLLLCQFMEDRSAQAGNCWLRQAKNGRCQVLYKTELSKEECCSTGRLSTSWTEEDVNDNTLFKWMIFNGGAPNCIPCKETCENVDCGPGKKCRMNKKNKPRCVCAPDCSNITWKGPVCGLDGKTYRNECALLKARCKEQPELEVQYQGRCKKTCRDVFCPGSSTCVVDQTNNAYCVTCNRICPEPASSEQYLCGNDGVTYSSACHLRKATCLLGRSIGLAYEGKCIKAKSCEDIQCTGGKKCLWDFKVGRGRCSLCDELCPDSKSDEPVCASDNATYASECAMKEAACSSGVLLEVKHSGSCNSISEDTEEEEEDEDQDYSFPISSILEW
Torsin-1A (Homo sapiens), sequence (O14656 whole entry, looked up): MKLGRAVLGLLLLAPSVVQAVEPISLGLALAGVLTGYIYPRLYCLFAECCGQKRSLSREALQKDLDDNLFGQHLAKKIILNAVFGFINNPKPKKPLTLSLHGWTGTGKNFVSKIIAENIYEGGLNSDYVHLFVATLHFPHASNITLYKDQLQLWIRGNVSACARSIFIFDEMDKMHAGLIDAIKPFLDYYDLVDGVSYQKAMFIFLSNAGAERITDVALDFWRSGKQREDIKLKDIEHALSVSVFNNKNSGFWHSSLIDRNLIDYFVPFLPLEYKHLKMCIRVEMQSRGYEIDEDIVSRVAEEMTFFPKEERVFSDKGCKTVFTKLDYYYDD

Row | Structure (SMILES) | composite z-score [1] | composite z-score [2] | composite z-score [3] | composite z-score [4] | composite z-score [5] | composite z-score [6] | z-score [7] | composite z-score [8] | composite z-score [9] | z-score [10] | composite z-score [11] | z-score [12] | z-score [13] | z-score [14] | z-score [15] | composite z-score [16] | composite z-score [17] | composite z-score [18] | composite z-score [19] | composite z-score [20]
1 | COC(=O)[C@@]1(Cc2ccc(OC)cc2)[C@H]2c3cc(C(=O)N4CCCC4)n(CCc4ccc(O)c(OC)c4)c3C[C@H]2CN1C(=O)c1ccccc1 | 0.772 | 0.23 | 0.717 | 0.219 | -0.625 | -0.46 | -0.0583 | -1.78 | 0.0523 | 0.551 (inactive) | 0.0928 | -0.666 (inactive) | -0.414 (inactive) | 2.5 (inactive) | 1.04 (inactive) | 0.199 | 0.12 | 0.168 | 0.774 | -0.909
2 | COC(=O)[C@@]1(Cc2ccc(OC)cc2)[C@H]2c3cc(C(=O)N(C)C)n(CCF)c3C[C@H]2CN1C(=O)c1ccccc1 | 1.9 | 1.25 | 0.842 | 1.01 | 0.887 | 0.127 | 0.486 | -0.698 | 1.32 | 0.948 (inactive) | 0.17 | -2.15 (inactive) | 0.475 (inactive) | 1.35 (inactive) | -0.715 (inactive) | 2.2 | 0.515 | 0.3 | 0.541 | -0.379
3 | Cc1cc(C)c(C(O)C2C=CC3C(=O)N(c4ccccc4)C(=O)C3N2Nc2ccccc2)c(C)c1 (stereo not given) | 2.11 | 1.22 | 0.638 | 1.03 | 0.784 | 0.0968 | 0.384 | 0.366 | 1.43 | -0.584 (inactive) | 0.345 | 0.326 (inactive) | -1.38 (inactive) | -0.329 (inactive) | 0.501 (inactive) | 1.55 | 0.117 | 0.133 | 0.329 | 0.234
4 | [N-]=[N+]=NCc1ccccc1C[C@@]1(C(=O)NCCN2CCOCC2)N=C(c2ccc(OCCCO)cc2)O[C@@H]1c1ccccc1CN=[N+]=[N-] | 2.12 | 1.21 | 0.366 | 0.973 | 1.45 | 0.672 | 1.08 | 0.785 | 0.59 | -1.36 (inactive) | 0.784 | -2.99 (inactive) | 0.497 (inactive) | -0.641 (inactive) | -0.781 (inactive) | 0.697 | 0.196 | -0.0348 | 0.472 | 0.619
5 | Cc1ccccc1C(O)C1C=CC2C(=O)N(C)C(=O)C2N1Nc1ccc([N+](=O)[O-])cc1[N+](=O)[O-] (stereo not given) | 0.509 | 1.27 | 0.646 | 1.02 | 0.674 | -0.38 | 0.668 | -0.167 | 0.913 | 0.147 (inactive) | 0.483 | -0.157 (inactive) | 0.262 (inactive) | 0.443 (inactive) | 0.57 (inactive) | 1.04 | 0.138 | -0.0091 | 0.94 | -0.457
6 | CC(C)N1CC=CC23O[C@@H]4C=CCOC(=O)[C@@H]4[C@H]2C(=O)N(CCCCCCO)[C@@H]3C1=O (stereo not given in full) | -0.249 | -0.407 | -0.181 | -1.66 | -0.663 | -1.19 | -0.525 | -0.0359 | 0.666 | 0.287 (inactive) | -0.301 | -0.0015 (inactive) | -0.839 (inactive) | -0.627 (inactive) | -0.421 (inactive) | -0.665 | -0.097 | -2.54 | -0.976 | 1.08
7 | [N-]=[N+]=Nc1ccccc1[C@@H]1OC(c2ccc(OCCCO)cc2)=N[C@]1(CCS(=O)(=O)c1ccccc1)C(=O)NCc1ccccc1 | 1.13 | 0.742 | 1.03 | 0.982 | 1.3 | 1.06 | 0.27 | -0.141 | 1.2 | -11.9 (active) | 0.554 | -1.97 (inactive) | 0.156 (inactive) | -0.744 (inactive) | -0.653 (inactive) | 1.3 | 0.293 | 1.53 | 1.29 | 0.565
8 | COC(=O)c1c(CC[C@@H](CO)NC(=O)N[C@@H](C)Cn2cc(C3(O)CCCC3)nn2)oc(C(C)=O)c1C(=O)OC | 0.863 | -0.0221 | -0.118 | 0.188 | 0.511 | 0.0707 | -0.638 | 1.54 | 1.3 | 0.315 (inactive) | -0.22 | -2.75 (inactive) | -0.0355 (inactive) | 0.861 (inactive) | -0.144 (inactive) | 0.0648 | 0.117 | 0.862 | 0.277 | 2.16
9 | C=CC[C@@]1(C(=O)NCCN2CCOCC2)N=C(c2ccc(OCCCO)cc2)O[C@@H]1c1ccccc1 | 0.432 | 1.24 | 0.49 | 0.755 | 1.46 | 1.73 | -0.185 | 1.55 | 0.978 | -0.43 (inactive) | 1.32 | -0.914 (inactive) | -0.299 (inactive) | 0.54 (inactive) | -0.0392 (inactive) | 0.803 | 0.328 | 1.24 | 0.94 | 2.1
10 | O=C(O)[C@@]1(Cc2ccccc2)COC(c2ccc(OCCCO)cc2)=N1 | -0.951 | -0.915 | -0.375 | -2.33 | 0.24 | -0.33 | 0.315 | -1.18 | -0.723 | -3.65 (inactive) | 0.0416 | 0.621 (inactive) | 0.498 (inactive) | -0.277 (inactive) | 0.0685 (inactive) | -0.345 | -0.252 | -0.162 | 1.52 | -0.555
